This note sets out measurements from PubChem BioAssay (EPA / NIEHS).

Calls of active or inactive are those of the source. How the source made its calls: active means hit-call score of the fitted dose curve at least 0.9, where 1 is the maximum; inactive means score below 0.9.

Read-out in this test: CYP2E1 (gene 1571)
Nature of the test: LTEA_HepaRG_CYP2E1: Life Technologies and Expression Analysis (LTEA) Assay for CYP2E1 using HepaRG (AID 2283485). The conditions noted are these: mRNA level, 48 h; actives raise or lower the signal. How it is done: LTEA_HepaRG is a cell based, multiplexed-readout assay that uses HepaRG, a human liver cell line, with measurements taken at 48 hours after chemical dosing on a 96-well plate.LTEA_HepaRG_CYP2E1 is one of 102 assay component(s) measured in the LTEA HepaRG cell culture assay. It is a marker of NR mediated metabolism.Data from the assay component LTEA_HepaRG_CYP2E1 was analyzed into 1 endpoint. This assay endpoint, LTEA_HepaRG_CYP2E1, was analyzed with bidirectional fitting relative to DMSO as the negative control and baseline of activity. Using a type of inducible reporter, measures of mRNA induction for gain or loss-of-signal activity can be used to understand regulation of transcription factor activity. To generalize the intended target to other relatable targets, this assay endpoint is annotated to the cyp intended target family, where the subfamily is xenobiotic metabolism.
A total of 1060 chemcials from the ToxCast library were tested in eight-point concentration-response experiments. Cell culture and cytotoxicity assays were conducted at Thermo Fisher Scientific's Custom Services facility (Madison, WI). A single lot of human HepaRG cells (Thermo Fisher Scientific, Frederick, MD) was used for the cell culture experiments. 96-well format collagen type I coated plates of human HepaRG cells were prepared using established methods. Briefly, cryopreserved HepaRG cells were thawed, plated at a density of approximately 100,000 cells/well in HepaRG Thaw, Plate, and General Purpose media (HPRG770, Thermo Fisher Scientific), and incubated for 48 hours. 0.5% DMSO was selected as vehicle control to balance the requisite need of DMSO in HepaRG cultures to maintain differentiation (for example, baseline metabolism, proportions of hepatocytes vs. cholangiocytes), while enabling further hepatic receptor pathway activation (for example, PXR and CAR) in response to chemical exposure. 48 hours after plating, the culture medium was replaced with HepaRG Serum-Free Incudtion Media. Cells were exposed to each test chemical in duplicate and maintained in CO2 incubators for another 48 hours. Chemical plates were thawed to room temperature and 200x concentrations of treatment groups were prepared. 8-point conentration-reponse curves were made with the highest exposure at 100 uM, followed by half-log dilutions, all in 0.5% DMSO. Each test plate contained variouse controls, induction positive controls (1mM phenobarbital), cytotoxicity positive controls ([…] aflatoxin B1), vehicle controls (0.5% DMSO), and total lysis controls (0.5% DMSO). Cell morphology images were taken using an Essen IncuCyte FLR automated microscope, with six 96-well plates imaged in about 24 minutes. Images were captured and exported and JPEG files. Spent culture media was transfered to black-well plates for the LDH assay, and remaining media was sorted at -80 C for later use. Cells were treated with RLT buffer and frozen until shipped for gene expression analysis. Total RNA was isolated from the cell suspension in 75 uL of Buffer RLT (Qiagen, Germantown, MD 20874) by Quintiles/Expression Analysis (Durham, NC) using a custom isolation procedure. Total RNA from each plate well was transferred to a preamplification plate. Fluidigm's 96.96 Dynamic ArrayTM (Fluidigm, Amsterdam, the Netherlands) technology was used for gene expression analyses by quantitative reverse transcription polymerase chain reaction (qRT-PCR, performed by Quintiles/Expression Analysis, Durham, NC)89. Standard TaqManTM Assays (Applied Biosystems/ThermoFisher Scientific, Foster City, CA) were used to assess the expression of 93 genes selected based on their selectivity and sensitivity to important hepatic receptors known to be modulated by environmental chemicals; importance in human hepatocyte functionality; and hepatotoxicity. […]
On to `CCC(C)(C)c1ccc(O)cc1`, for which the compound was classed as inactive.
Same read-out and setting: as for `O=C(O)C(Cl)Cl`, the entry is “inactive”.
Regarding `O=P(Oc1ccccc1)(Oc1ccccc1)Oc1ccccc1`, the AC50 – broadly, the concentration giving half of the maximal activity seen – was 26.2 µM (active).
`CCOP(=S)(OCC)SCSCC`: the call was inactive.
The same measure, in the same setting: as for `OCC1CO1` (stereo not given), the entry is “inactive”; as for `O=[N+]([O-])c1ccccc1`, “inactive”.
The same measure, in the same setting: as for `CN(C)C(=O)Cl`, the entry is “inactive”.
Regarding `CCNc1nc(Cl)nc(NC(C)(C)C)n1`, the AC50 was 26.6 µM (active).
`CC(Cc1ccc(OCC(=O)O)cc1)NCC(O)c1csc(C(F)(F)F)n1` (stereo not given): the result was inactive.
On the same count and under the same terms, as for `CCC1(c2ccccc2)C(=O)N=C(O)NC1=O` (stereo not given), the entry is “inactive”; as for `CC(C)(C)OOC(C)(C)C`, “inactive”.
Still for that read-out and setting: under `CCOC(=O)c1ccccc1C(=O)OCC` stands “inactive”.
With `ClC1=C(Cl)C2(Cl)C3C(Cl)C(Cl)CC3C1(Cl)C2(Cl)Cl` (stereo not given), the AC50 was 27.7 µM (active).
Still for that read-out and setting: under `Nc1cc2c3c(c1)C(c1ccccc1)=N[C@@H](NC(=O)c1cccnc1)C(=O)N3CC2` stands 12.2 µM (active).
In the case of `Nc1ccc(Cl)cc1`, the compound was called inactive.
Take `Nc1ccc2ccccc2c1`: the AC50 was 33.8 µM (active).
With `c1ccc(OP(Oc2ccccc2)Oc2ccccc2)cc1`, the result was inactive.
On the same count and under the same terms, as for `Cc1ccc([N+](=O)[O-])cc1C`, the entry is “inactive”; as for `O=C(O)C1C(C(=O)O)C2(Cl)C(Cl)=C(Cl)C1(Cl)C2(Cl)Cl` (stereo not given), “inactive”.
For the compound `Cc1ccc(N)cc1N`, the AC50 was 18.6 µM (active).
For `CSC(C)(C)C=NO`, the compound was called inactive.
Turning to `O=P1(N(CCCl)CCCl)NCCCO1` (stereo not given), the result was inactive.
Same read-out and setting: as for `CCOS(=O)(=O)OCC`, the entry is “inactive”.
Consider `CCOc1ccc(C(C)(C)COCc2cccc(Oc3ccccc3)c2)cc1`, for which the AC50 was 26 µM (active).
Same read-out and setting: as for `CCCCN(CCCC)SN(C)C(=O)Oc1cccc2c1OC(C)(C)C2`, the figure is 41.5 µM (active).
Take `Cc1cccc(N)c1`: the call was inactive.
As for `[N-]=[N+]=[N-]`, the AC50 was 67.1 µM (active).
Take `CCCCc1ccccc1`: the outcome was inactive.
In the case of `CCOP(=S)(Oc1ccc([N+](=O)[O-])cc1)c1ccccc1` (stereo not given), the AC50 is 37.3 µM (active).
As for `COCCOCCO`, the outcome was inactive.
`CCCCN(CCCC)N=O`: the call was inactive.
Same read-out and setting: as for `CCN(CC)c1ccccc1`, the entry is “inactive”; as for `CC(Cl)(Cl)C(=O)O`, “inactive”.
Same read-out and setting: under `CCCCCCCc1ccc(O)cc1` stands “inactive”.
In the case of `c1cc2c3c(cccc3c1)CC2`, the AC50 is 0.391 µM (active).
`c1nc[nH]n1`: the compound was called inactive.
The same measure, in the same setting: as for `ClC(Cl)(Cl)c1ccccc1`, the entry is “inactive”; as for `O=[N+]([O-])c1ccc(Cl)c(Cl)c1`, “inactive”.
Consider `c1ccc2c(c1)Nc1ccccc1S2`, for which the AC50 was 66.2 µM (active).
Consider `ClC(Cl)c1ccccc1`, for which the compound was classed as inactive.
